IDE exosite inh – displaces the probe from the exo-site of human IDE; P14735; AID 1259349; purified IDE, FL-6b probe fluorescence polarization; hits give low values; z-score at 20 µM; hit rate 6.3% among 17,000;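 active means z-score of -3 or lower, meaning strong loss of probe binding signal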;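 further: His-tagged human IDE residues 42-1019 made in E. coli with 30 nM FL-6b probe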
Target sequence (P14735 42-1019 limits assumed): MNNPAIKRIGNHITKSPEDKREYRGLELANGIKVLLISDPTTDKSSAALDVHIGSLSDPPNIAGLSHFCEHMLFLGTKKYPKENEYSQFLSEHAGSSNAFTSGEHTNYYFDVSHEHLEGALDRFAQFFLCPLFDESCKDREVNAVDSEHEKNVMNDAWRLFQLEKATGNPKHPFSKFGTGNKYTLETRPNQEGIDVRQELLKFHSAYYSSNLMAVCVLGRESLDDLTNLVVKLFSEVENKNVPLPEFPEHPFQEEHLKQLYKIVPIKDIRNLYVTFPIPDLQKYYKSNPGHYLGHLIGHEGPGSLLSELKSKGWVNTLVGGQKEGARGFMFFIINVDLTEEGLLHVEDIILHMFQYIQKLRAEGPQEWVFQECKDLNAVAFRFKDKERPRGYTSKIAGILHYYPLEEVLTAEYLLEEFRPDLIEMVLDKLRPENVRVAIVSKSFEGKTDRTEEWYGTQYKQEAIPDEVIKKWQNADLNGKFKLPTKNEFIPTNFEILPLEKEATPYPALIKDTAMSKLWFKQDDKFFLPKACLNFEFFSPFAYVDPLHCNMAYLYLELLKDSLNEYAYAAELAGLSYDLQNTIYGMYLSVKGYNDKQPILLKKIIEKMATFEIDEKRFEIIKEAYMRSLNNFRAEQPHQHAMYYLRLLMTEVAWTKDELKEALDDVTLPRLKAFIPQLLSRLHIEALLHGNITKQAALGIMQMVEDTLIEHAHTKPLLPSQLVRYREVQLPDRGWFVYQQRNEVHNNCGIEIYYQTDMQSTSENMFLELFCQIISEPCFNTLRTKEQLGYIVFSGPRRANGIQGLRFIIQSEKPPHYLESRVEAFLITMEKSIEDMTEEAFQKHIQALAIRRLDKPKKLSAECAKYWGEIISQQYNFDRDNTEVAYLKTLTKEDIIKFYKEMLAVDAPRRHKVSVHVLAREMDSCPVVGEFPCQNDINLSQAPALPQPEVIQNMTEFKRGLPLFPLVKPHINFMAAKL
Numbers stand for hits; n = inactive. This is one part of a sample in which hits are shown more often than they occur.

SMILES	IDE exosite inh
C[C@@H]1CN([C@H](C)CO)C(=O)c2ccccc2-c2ccccc2CO[C@H]1CN(C)S(=O)(=O)c1cccs1	n
COc1ccc(C[C@@H]2CCn3nncc3COC[C@@H](c3ccccc3)NC2=O)cc1	n
COc1cccc(-c2ccc([C@@H]3[C@H](CO)N4CCCCN(C(=O)NC(C)C)C[C@@H]34)cc2)c1	-6.5
O=C([C@H]1N[C@H]2c3ccc(/C=C/c4ccccc4)c(=O)n3C[C@H]2[C@@H]1CO)N1CCCCC1	n
COc1ccc(CN(C)C[C@@H]2OCCCC[C@@H](C)Oc3ccc(NC(=O)C4CCCCC4)cc3C(=O)N([C@@H](C)CO)C[C@@H]2C)cc1	n
COc1ccccc1C#Cc1ccc([C@H]2[C@@H](C#N)N(C(=O)C3CCC3)[C@H]2CO)cc1	-4.87
Cc1cccc(-c2ccc([C@H]3[C@@H](CO)N4CCCCN(S(=O)(=O)c5ccccc5F)C[C@H]34)cc2)c1	-3.53
COCC(=O)N1CC[C@@H]2[C@@H](CO)N(C)c3ccc(-c4cccc(F)c4)cc3[C@@H]21	n
CCCC#Cc1ccc([C@H]2[C@H](C#N)N(S(=O)(=O)c3cccc(F)c3)[C@H]2CO)cc1	n
COc1ccccc1C#Cc1ccc([C@@H]2[C@@H](C#N)N(C(=O)C3CCCCC3)[C@H]2CO)cc1	-7.99
COc1ccc(C#Cc2ccc([C@H]3[C@H](CO)N4C(=O)CN(C(C)=O)C[C@@H]34)cc2)cc1	n
C/C=C/c1ccc([C@@H]2[C@@H](CO)N3C(=O)CN(C(=O)c4cnccn4)C[C@@H]23)cc1	n
CNC[C@@H]1Oc2cc(C#Cc3ccccc3OC)ccc2S(=O)(=O)N([C@H](C)CO)C[C@H]1C	n
O=C(C1CCCCC1)N1CC(=O)N2[C@H](CO)[C@@H](c3ccc(C#CCc4ccccc4)cc3)[C@@H]2C1	n
C[C@H]1CN([C@@H](C)CO)C(=O)c2ccccc2-c2ccccc2CO[C@H]1CN(C)C(=O)c1cc(Cl)cc(Cl)c1	n
O=C(Cc1ccccn1)N1CC(=O)N2[C@@H](CO)[C@H](c3ccc(-c4ccccc4)cc3)[C@@H]2C1	n
CN(C)CC(=O)N1[C@@H](C#N)[C@H](c2ccc(-c3ccccc3F)cc2)[C@@H]1CO	-4.49
O=C(Nc1ccccc1)N1CCCCN2[C@H](CO)[C@@H](c3ccc(C#Cc4ccccc4)cc3)[C@@H]2C1	n
N#Cc1ccc(-c2ccc([C@H]3[C@H](CO)N4C(=O)CN(C(=O)C5CC5)C[C@@H]34)cc2)cc1	n
CCS(=O)(=O)N1CC(=O)N2[C@H](CO)[C@@H](c3ccc(-c4cccc(F)c4)cc3)[C@H]2C1	n
Cc1ccc(-c2ccc([C@H]3[C@@H](CO)N4C(=O)CN(C(=O)Cc5ccccn5)C[C@@H]34)cc2)cc1	n
O=C(C1CCOCC1)N1CC(=O)N2[C@H](CO)[C@@H](c3ccc(/C=C/c4ccccc4)cc3)[C@@H]2C1	-5.5
OC[C@@H]1[C@@H](c2ccc(-c3ccc(F)cc3)cc2)[C@H]2CN(Cc3ccncc3)CCCCN12	n
O=C(C[C@@H]1C=C[C@@H](NC(=O)c2ccncc2)[C@@H](CO)O1)NCC1CC1	n
COc1cccc(S(=O)(=O)N2[C@@H]3CNC[C@H]2C3c2ccc(/C=C/c3ccccc3)cc2)c1 (stereo not given in full)	n
SMILES	IDE exosite inh
CCCN1C[C@H](C)[C@H](OC)CN(C)C(=O)c2cc(NS(=O)(=O)c3ccccc3)ccc2OC[C@H]1C	n
O=C(c1ccncc1)N1CC(=O)N2[C@@H](CO)[C@H](c3ccc(-c4cccnc4)cc3)[C@@H]2C1	n
O=C(Cc1cccnc1)N1CC2(C1)[C@@H](c1ccccc1)[C@H](CO)N2C(=O)C1CCOCC1	n
O=C(c1cccnc1)N1CC2(C1)[C@H](c1ccccc1)[C@@H](CO)N2C(=O)CC1CC1	n
COc1ccccc1NC(=O)N[C@H]1CC[C@@H](CCNS(=O)(=O)c2ccc(Cl)cc2)O[C@@H]1CO	n
Cc1ccccc1-c1ccc([C@@H]2[C@@H](CO)N3CCCCN(S(=O)(=O)c4ccc(F)cc4)C[C@@H]23)cc1	-18
COCC(=O)N1[C@@H](C#N)[C@@H](c2ccccc2C2=CCCC2)[C@@H]1CO	n
Cc1cccc(-c2ccc([C@H]3[C@H]4CN(S(=O)(=O)c5ccccc5F)CCCCN4[C@H]3CO)cc2)c1	n
Cc1ccccc1-c1ccccc1[C@H]1[C@@H](C#N)N(C(=O)c2ccc(F)cc2)[C@H]1CO	n
C[C@H]1CN([C@@H](C)CO)C(=O)c2cc(Br)cnc2O[C@H]1CN(C)Cc1ccc(Oc2ccccc2)cc1	-3.47
C[C@@H]1CN([C@@H](C)CO)C(=O)c2cc(N(C)C)ccc2O[C@@H]1CN(C)Cc1ccc(Oc2ccccc2)cc1	n
O=C(c1cccc(F)c1)N1CCCCN2[C@H](C1)[C@H](c1ccc(-c3ccccc3)cc1)[C@@H]2CO	n
O=C(Nc1ccccc1)N1CCCCN2[C@H](CO)[C@@H](c3ccc(C#Cc4cccnc4)cc3)[C@H]2C1	n
